In PubChem BioAssay (NCI) one finds growth data, which are given here for seven compounds.

This is part of a sample that, as a whole, favours compounds with a hit. Of some 83,000 tested, about 20% had one in any assay.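 Cells were grown in 96-well plates and exposed to the test compound at a single concentration for 48 hours; results are reported as percent growth, with values below 10 considered active.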 Unmarked numbers belong to inactive results. Activity calls are given as the source filed them.

Among the test systems are NCI-H23 lung; NCI-H226 lung; NCI-H322M lung; HOP-62 NSCLC; NCI-H460 lung; HOP-92 NSCLC; NCI-H522 lung; A549/ATCC NSCLC; 786-0 renal; COLO 205 colon; DU-145 prostate; K-562 leukemia; MALME-3M melanoma; MDA-MB-231 breast; RXF 393 renal; SF-268 CNS; SF-295 CNS; SF-539 CNS; UACC-257 melanoma; M14 melanoma.
Experiment in all cases: NCI-60 one-dose screen, 48 h (100 = growth as untreated, 0 = no growth, -100 = all killed)
Common to all, as to settings: 10 µM unless noted

For the compound `COc1ccc2cc(-c3cc(OC)c(OC)c(OC)c3)c(=O)oc2c1`, the growth in the experiment with NCI-H23 lung is 79.8%; with NCI-H226 lung it was 78.4%; with NCI-H322M lung, 103%; in the experiment on HOP-62 NSCLC, 68.3%; with NCI-H460 lung, 84.4%; in the experiment on HOP-92 NSCLC, 79.2%. Moreover, the growth with NCI-H522 lung is 48.3%; with A549/ATCC NSCLC, 42.1%; in the experiment on 786-0 renal it was 68.2%; with COLO 205 colon it was 83.3%; with DU-145 prostate, 101%; in the experiment with K-562 leukemia, 27.7%. In addition, the growth is 65.1% with MALME-3M melanoma; 60.8% with MDA-MB-231 breast; 84.9% in the experiment on RXF 393 renal; 89.7% in the experiment with SF-268 CNS; 71.4% in the experiment with SF-295 CNS; 80.2% in the experiment on SF-539 CNS. Further, the growth in the experiment with UACC-257 melanoma is 54.9%; in the experiment on M14 melanoma, 38.6%.

With `CC1CC(C(C)(C)C)C(=O)C(C(C)(C)C)C1` (stereo not given), the growth was 109% in the experiment with NCI-H23 lung; 98.8% with NCI-H226 lung; 107% with NCI-H322M lung; 105% in the experiment on HOP-62 NSCLC; 108% in the experiment with NCI-H460 lung; 85% in the experiment on HOP-92 NSCLC. Further, the growth with NCI-H522 lung is 90.8%; in the experiment on A549/ATCC NSCLC it was 100%; in the experiment with 786-0 renal, 100%; in the experiment on COLO 205 colon, 115%; in the experiment with DU-145 prostate, 112%; in the experiment with K-562 leukemia, 102%. Further, the growth in the experiment with MALME-3M melanoma is 105%; in the experiment with MDA-MB-231 breast, 109%; in the experiment with RXF 393 renal, 112%; in the experiment with SF-268 CNS, 103%; in the experiment with SF-295 CNS it was 105%; with SF-539 CNS, 101%. Also, the values for the growth in the experiment on UACC-257 melanoma and in the experiment on M14 melanoma were 102% and 118%, respectively.

For `NC(N)=Nc1nc2ccccc2n2c1nc1ccccc12`, the growth with NCI-H23 lung is 36.3%; in the experiment with NCI-H226 lung, 56.7%; with NCI-H322M lung it was 43.7%; in the experiment with HOP-62 NSCLC, 40.4%; in the experiment on NCI-H460 lung, 8.12% (active); in the experiment with HOP-92 NSCLC, 56.6%. The growth is 16.1% in the experiment on NCI-H522 lung; 17.7% with A549/ATCC NSCLC; 33.5% with 786-0 renal; 30.3% in the experiment with COLO 205 colon; 33.3% with DU-145 prostate; 17.9% in the experiment on K-562 leukemia. Further, the growth is 35.6% with MALME-3M melanoma; 53.2% with MDA-MB-231 breast; 35% in the experiment on RXF 393 renal; 28.5% in the experiment with SF-268 CNS; 24.2% in the experiment with SF-295 CNS; 50.3% in the experiment with SF-539 CNS. For the same compound, the growth is 60.3% with UACC-257 melanoma and 42.6% in the experiment on M14 melanoma.

For `Cc1ccc(S(=O)(=O)NCC[C@@H]2C[C@H]2c2cc3ccccc3s2)cc1`, the growth is 93.2% in the experiment on NCI-H23 lung; 87.8% in the experiment with NCI-H226 lung; 101% in the experiment with NCI-H322M lung; 108% with HOP-62 NSCLC; 104% in the experiment on NCI-H460 lung; 101% in the experiment on HOP-92 NSCLC. Also, the growth in the experiment on NCI-H522 lung was 85.3%; with A549/ATCC NSCLC it was 98.5%; in the experiment with 786-0 renal, 100%; in the experiment on COLO 205 colon, 120%; with DU-145 prostate it was 101%; with K-562 leukemia, 85.1%. The growth was 99.8% in the experiment with MALME-3M melanoma; 92.5% in the experiment on MDA-MB-231 breast; 103% in the experiment with RXF 393 renal; 93.3% in the experiment on SF-268 CNS; 103% in the experiment on SF-295 CNS; 98.3% in the experiment on SF-539 CNS. Also, the growth with UACC-257 melanoma and in the experiment with M14 melanoma was 108% each time.

Take `C=C(C)[C@@H]1CC[C@]2(C(=O)NC3CCCCC3)CC[C@]3(C)[C@H](CC[C@@H]4[C@@]5(C)CCCNC(C)(C)[C@@H]5CC[C@]43C)[C@@H]12`: the growth with NCI-H23 lung was 76.7%; in the experiment with NCI-H226 lung, 63%; in the experiment on NCI-H322M lung, 65.7%; in the experiment on HOP-62 NSCLC it was 80.4%; with NCI-H460 lung, -56.5% (active); in the experiment on HOP-92 NSCLC it was 62.3%. Further, the growth in the experiment with NCI-H522 lung is 60%; in the experiment with A549/ATCC NSCLC, 41.2%; in the experiment with 786-0 renal it was 62.7%; in the experiment with COLO 205 colon, -63.1% (active); with DU-145 prostate, 59%; in the experiment with K-562 leukemia, -8.4% (active). The growth in the experiment on MALME-3M melanoma is -6.88% (active); in the experiment with MDA-MB-231 breast, 52.7%; in the experiment on RXF 393 renal, 56.6%; in the experiment with SF-268 CNS it was 78.4%; with SF-295 CNS it was 96.9%; with SF-539 CNS it was 63.4%. For the same compound, the growth in the experiment on UACC-257 melanoma was -9.57% (active); in the experiment with M14 melanoma it was -52.3% (active).

Regarding `O=C(/C=C/c1cccc(O)c1)c1cccc(-n2cc(-c3ccc4ccccc4c3)[nH]c2=O)c1`, the growth was 28.2% with NCI-H23 lung; 88.9% in the experiment with NCI-H226 lung; 4.64% (active) in the experiment on NCI-H322M lung; -20.9% (active) with HOP-62 NSCLC; -9.23% (active) with NCI-H460 lung; 42.6% with HOP-92 NSCLC. Moreover, the growth is 75.9% in the experiment with NCI-H522 lung; 61.8% with A549/ATCC NSCLC; -87.9% (active) in the experiment on 786-0 renal; -8.8% (active) with COLO 205 colon; -17.3% (active) in the experiment with DU-145 prostate; -40.4% (active) with K-562 leukemia. For the same compound, the growth in the experiment on MALME-3M melanoma is -6.88% (active); with MDA-MB-231 breast, 14.7%; with RXF 393 renal, 29.8%; in the experiment with SF-268 CNS, -6.97% (active); in the experiment on SF-295 CNS, 6.57% (active); in the experiment with SF-539 CNS, -88.3% (active). Moreover, the growth in the experiment on UACC-257 melanoma is 99.6%; in the experiment with M14 melanoma it was 16.2%.

For `CC1=C(SCCC(=O)OC(C[Se]C2=C(C)C(=O)c3ccccc3C2=O)C(=O)NCCCCCC(=O)OCc2ccccc2)C(=O)c2ccccc2C1=O` (stereo not given), the growth with NCI-H23 lung is 15.2%; with NCI-H226 lung it was 93.4%; in the experiment with NCI-H322M lung it was 8.06% (active); in the experiment with HOP-62 NSCLC, 12.8%; in the experiment with NCI-H460 lung it was 10.9%; in the experiment on HOP-92 NSCLC, 58.4%. In addition, the growth is 20.7% in the experiment with NCI-H522 lung; 22.2% in the experiment with A549/ATCC NSCLC; 40.1% in the experiment with 786-0 renal; 40% in the experiment on COLO 205 colon; 39.1% with DU-145 prostate; 21.6% in the experiment with K-562 leukemia. Also, the growth in the experiment with MALME-3M melanoma is 45.6%; with MDA-MB-231 breast, 59%; with RXF 393 renal, 57.8%; with SF-268 CNS it was 48.8%; in the experiment on SF-295 CNS, -7.98% (active); in the experiment with SF-539 CNS, 9.31% (active). In addition, the results for the growth in the experiment on UACC-257 melanoma and with M14 melanoma were 45.4% and -1.57% (active), respectively.
